The results in this text go back to ChEMBL document CHEMBL3988442, “University of Dundee, Small-Polar-MMV Screening Library” (2021).

The campaign covered roughly 48,000 compounds. About 13,000 (27%) showed an effect of 50% or more. The list shows a part of the results.

In the experiment the test system is Wolbachia pipientis. As to the kind of experiment: Anti-Wolbachia Cell-Based Screen. In kind it is functional. More on the design: scale not given: in the data most compounds retested in dose-response had high values. The note with it: 5 µM.
`Cc1cccc(C)c1OCCNC(=O)CNC(=O)C1CCCC1`: the “Percent Effect” value is recorded as -3.994%.
Under `Cn1nc(C(=O)N2CCC(Oc3ccc(C#N)cn3)CC2)ccc1=O` stands 4.281%; under `COC1COC2(CCN(CC3CCOCC3)CC2)C1.O=C(O)C(F)(F)F` (centres undefined), 105.7%; under `O=S(=O)(C1CC1)N1CCO[C@H]2[C@H](OCC3CC3)CC[C@@H]21`, 103.2%.
Under `Cc1nonc1CN(C)CC1(O)CCCN(CCC2CCCCC2)C1=O` (centres undefined) stands 3.713%; under `O=C(NC1CCCC1)c1cc(Cn2cnc3ccccc32)on1`, -23.61%; under `CCCn1ncc(C(=O)NC2CCN(C3CCOCC3)CC2)c1C`, -3.665%.
As for `CCc1cc(N2CCSCC2)n2nc(C)c(C)c2n1`, the “Percent Effect” value is listed as 8.974%.
Turning to `O=C(CN1CCCCC1Cn1cccn1)NC1CCOCC1` (centres undefined), the “Percent Effect” value turned out to be -17.79%.
Consider `Fc1cnc(N2CCCn3cnc(COc4cccnc4)c3C2)nc1.O=C(O)C(F)(F)F`, for which the “Percent Effect” value came out at 88.73%.
Under `COC(=O)N(C)CCCC(=O)Nc1[nH]nc(-c2ccncc2)c1C` stands -7.715%; under `O=C(N1CCOCC1)N1CCOC[C@H](Oc2ccc(C(F)(F)F)cc2)C1`, -17.33%.
The value for `CNC(=O)C1(CCCc2ccncc2)CCCCN1.Cl` (centres undefined) was 104.3%; that for `COCCNC(=O)C1CN(Cc2ccsc2)Cc2ccnn2C1` (centres undefined) was 3.328%.
Under `O=C(Cn1ccnc1)N1C[C@@H]2CC[C@H](Oc3ccccc3)[C@@H]2C1` stands -14.9%; under `C[C@@H]1CN(c2ccc(C#N)cn2)CC[C@@]1(O)C1CCOCC1`, 124%.
As to `O[C@H]1CC[C@@H](Cc2cc(-c3ccc(F)cc3)on2)O[C@@H]1CNCC1CC1`, the “Percent Effect” value was 6.759%.
Under `O=C(O)c1ccnc(-c2ccnc(N3CCC4(CCO4)CC3)n2)c1` stands -4.14%; under `CC(C)C(C(=O)N1CCCN(c2cccnn2)CC1)n1cncn1` (centres undefined), 101.3%; under `CCS(=O)(=O)N1CCC2(CCN(Cc3ccc(C)o3)C2)C1` (centres undefined), -25.86%.
The value for `CN(C)S(=O)(=O)N1CC[C@]2(O)CCN(c3cc(C#N)ccn3)C[C@@H]2C1` was -4.757%; that for `COCC1CN(C(=O)CNC(C)=O)Cc2ncnn2C1` (centres undefined) was 6.87%.
In the case of `Cc1cc(C)n(-c2ccc(N3CCC4(CC3)OCC(C)O4)nc2)n1` (centres undefined), the “Percent Effect” value is listed as 14.39%.
Under `CC(COc1ccccc1)NCc1nncn1C1CCCCC1` (centres undefined) stands -38.9%; under `CCN(Cc1ccccc1)Cc1nc2c(cnn2C)c(=O)[nH]1`, 106.9%; under `CC(C)c1nc(C2CCCN2C(=O)CCn2cncn2)no1` (centres undefined), 104.8%.
As for `CCN(CC)CCNCC1CCOC(C)(C)C1` (centres undefined), the “Percent Effect” value is reported as 101.9%.
Under `CCCN(Cc1cccc(OCCO)c1)Cc1ccccc1OC` stands 8.157%; under `COCc1nc(C(=O)NS(=O)(=O)c2ccc(OC)c(C)c2)cs1`, -15.7%.
Take `CC(C)CN1CC(c2nc(-c3ccc(F)cc3)c[nH]2)CC1=O` (centres undefined): the “Percent Effect” value is given as -3.521%.
Under `CCS(=O)(=O)N1CCC(c2nnc(Cn3cccn3)n2C2CC2)CC1` stands -1.644%.
Turning to `CNC(=O)c1cnc(/C=C/c2cc(OC)c(O)c(OC)c2)s1`, the “Percent Effect” value was found to be -7.095%.
Take `O=C(c1ccc2c(c1)OCO2)N1CCN(c2cnccn2)CC1`: the “Percent Effect” value is -2.532%.
The value for `Cc1c(C(C)NC2CSCCSC2)cnn1-c1ccc(F)cc1F` (centres undefined) was -0.1798%.
The value for `O=C(NCC1(O)CCc2ccccc21)Nc1ccc2c(c1)OCO2` (centres undefined) was -4.749%; that for `Cn1c(CN2CCOC(c3nc(C(C)(C)C)n[nH]3)C2)nnc1C1CC1` (centres undefined) was 2.258%.
The value for `CCCNC(=O)c1ccc2c(OC)n(C)nc2c1` was -11.42%; that for `COC1COC2(CCN(C(=O)c3cocn3)CC2)C1` (centres undefined) was -7.314%.
In the case of `FC1(F)CCN(Cc2cccnc2)CC12CCN(c1ccccc1)C2.O=C(O)C(F)(F)F.O=C(O)C(F)(F)F.O=C(O)C(F)(F)F` (centres undefined), the “Percent Effect” value is recorded as 93.27%.
The value for `CN1CCN(c2ccc(NC(=O)c3cccs3)c(C(F)(F)F)c2)CC1` was -12.21%.
Under `COCc1nc(C(=O)N2CCCC(n3ccnc3C)C2)cs1` (centres undefined) stands 95.68%; under `O=C(NCc1nc(C2CC2)no1)N1CCOC(c2cccc(F)c2)C1` (centres undefined), -4.4%; under `NC(=O)N1CCCN(C2CCc3ccc(F)cc32)CC1` (centres undefined), -19.72%.
On to `O=C(O)C(F)(F)F.O=C1COC2(CCN(c3ncccn3)CC2)CN1`, for which the “Percent Effect” value is recorded as 1.956%.
Under `CC(C)CCN1C(=O)CC(N(C)Cc2nc3ccccc3c(=O)[nH]2)C1=O` (centres undefined) stands -3.315%; under `CC1CCN(C(=O)c2ccnc(-n3cncn3)c2)c2ccccc21` (centres undefined), 8.063%.
The value for `O=C(NCC1CCOCC1)[C@H]1C[C@@H]2CCN(Cc3ccccc3)C[C@H]2O1.O=C(O)C(F)(F)F` was 108.7%.
The value for `CCc1sc(C(=O)Nc2cnn(CC(=O)NC3CC3)c2)cc1C` was -4.419%; that for `Cc1cc(N2CCC(Cc3cccnc3)C2)ncn1` (centres undefined) was 84.65%.
For `Cc1cccc(S(=O)(=O)N2Cc3c(CN(C)C)nn(C)c3C2)c1`, the “Percent Effect” value was -7.774%.
For `c1ccc2nc(N3CCCC3c3nnc4n3CCCCC4)cnc2c1` (centres undefined), the “Percent Effect” value came to 231.1%.
`O=C(c1c2c(NCC3CC3)ncnc2n2ccccc12)N1CCCC1`: the “Percent Effect” value is reported as 17.48%.
For the compound `CC(C)(O)CSCCNCc1ccc(Cl)c2cccnc12`, the “Percent Effect” value came out at 7.695%.
The value for `OCc1ccc(OCC(F)(F)F)cc1` was 0.2216%; that for `O[C@@]1(Cn2cnc(Cl)c2Cl)CCCN2CCCC[C@@H]21` was 101.1%; that for `Cn1c(C(N)=O)cc2c1CN(C(=O)C1CC(=O)N(C(C)(C)C)C1)CC2` (centres undefined) was -2.281%.
`CCn1c(N)nc2cc(C(=O)N3CCCN(C)CC3)cnc21`: the “Percent Effect” value is on record as -5.515%.
Under `O=C(NCCCc1ccco1)c1ccc(N2CCOCC2)cc1` stands -6.417%; under `Cc1cc(S(=O)(=O)Nc2onc(C)c2C)sc1C`, -16.29%.
As for `COCCNC(=O)C(C)n1cc(Br)cn1` (centres undefined), the “Percent Effect” value worked out at 8.857%.
As for `Cc1cc(S(=O)(=O)N2CCc3ccc(F)cc32)cc(C(=O)O)c1C`, the “Percent Effect” value is -1.898%.
The value for `O=C(CC1CC1)NCc1cn2c(n1)CN(Cc1cccnc1)CC2.O=C(O)C(F)(F)F.O=C(O)C(F)(F)F` was -16.83%; that for `Cc1csc(C2(NCCC(=O)N3CCOCC3)CCCC2)n1` was -0.7458%; that for `CN(Cc1ccc(C#N)cc1)Cn1nccc1-c1cccnc1` was 11.16%.
Take `Cc1ncc(C(=O)N2CCCC(Cc3nccs3)C2)cn1` (centres undefined): the “Percent Effect” value was 96.26%.
Take `CCc1nc(CSc2nnc(N)n2C2CC2)no1`: the “Percent Effect” value is 6.66%.
Under `CC(C)C(=O)N1CCC2(COCc3cnc(-c4cccnc4)nc32)C1` (centres undefined) stands 110.7%; under `COC1CCN(Cc2csc(C(C)C)n2)CC1`, -2.369%.
Under `CCc1nc2n(n1)CC(NCCc1cccs1)CC2` (centres undefined) stands -19.61%; under `CC(C)c1nc(C2CCCN2Cc2ccncc2Cl)no1` (centres undefined), 81.18%.
As for `Cc1cnc(N2CCc3cc(C(=O)O)c(N(C)C)nc3CC2)nc1.O=C(O)C(F)(F)F`, the “Percent Effect” value was 100.3%.
The value for `Cc1ccc2nc(C)c(C)c(C(=O)NCCCn3ccnn3)c2c1` was -15.24%; that for `CCc1nc(C2CCCN2C(=O)c2ccc(=O)n(CC)n2)no1` (centres undefined) was -10.47%; that for `CCc1ccccc1OCCCN(C)C(=O)C1CCCN1C(N)=O` (centres undefined) was -6.634%.
Under `Cc1cnc(N2CCc3onc(COc4cccnc4)c3C2)nc1` stands 88.9%.
In the case of `COc1ccc(CN2CC(O)CN(C(=O)OCC(C)C)CC2=O)cc1` (centres undefined), the “Percent Effect” value was determined as 126.2%.
As to `Cc1c(NC(=O)C(C)N(C)C)c(=O)n(-c2ccccc2)n1C` (centres undefined), the “Percent Effect” value was 117.4%.
In the case of `CN(Cc1cccs1)C(=O)CN(C)C1CCc2ccccc21` (centres undefined), the “Percent Effect” value is 8.524%.
The value for `COC[C@]12COC[C@H]1CN(Cc1ccc3c(c1)OCO3)C2.O=C(O)C(F)(F)F` was 110.8%.
